In PubChem BioAssay:
Calls of active or inactive are those of the source.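 How the source made its calls, unless noted: active means NADPH fluorescence slope more negative than the mean of all samples by about 3 SD, 99.7% confidence; inactive means the rest.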

How the values were obtained:
[1] = inhibitors of TNFa-induced NFkB p65 translocation, primary screen, imaging, HUVEC, MLSMR starter and 10KST1 sets (AID 438;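 active means inhibition above 20% together with a positive visual image hit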;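 further: compound added about 3h40 before a 20 min TNFalpha stimulation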;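 on inhibition: signal is the nuclear over cytoplasmic p65 intensity ratio per well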); details: HUVEC TNFa-induced p65 nuclear translocation; cell count: measured here: nuclei count (cytotoxicity indicator), at 2.08 µM; inhibition: at 2 µM, stronger effect = higher value, 0% TNFa-plus-vehicle, 100% no-TNFa wells
[2] = reduction of polyQ htt aggregates in cells – imaging, exon1htt(103Q)mCFP cells, high-content imaging, primary screen (AID 483;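 active means visual image review flags a hit and inhibition of aggregation exceeds 20%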;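 further: compound exposure lasted 3 days before fixation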;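 on nuclei count: percent of the per-plate median nuclei count of sample wells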); details: exon1htt(103Q)mCFP cell line, aggregate imaging, at 2 µM; inhibition of aggregation: stronger effect = higher value; nuclei count: measured here: cell count, toxicity
[3] = endothelial E-selectin expression blockers – imaging, HUVEC, immunofluorescence, MLSMR starter and 10KST1 sets, primary screen (AID 487;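 active means visually confirmed hit in the image check and inhibition above 20%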;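 on inhibition: signal is fraction of cell area covered by stained E-selectin grains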;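 on nuclei count: 100% = median nuclei count of all wells on the same plate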); details: HUVEC TNFalpha-induced E-selectin immunofluorescence imaging, at 2 µM; inhibition: stronger effect = higher value; nuclei count: measured here: cell number, toxicity
[4] = biological target: Voltage-gated potassium channel subunit beta-2 (Rattus norvegicus) (UniProt P62483); assay: inhibitors of rat Kvbeta2 reductase activity – biochemical, NADPH fluorescence, primary screen (AID 622;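 active means fluorescence slope higher than the sample average by over 3 SD, cut at about -0.22 in these data, passing the limit was not always enough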;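 further: slope of raw intensity against log time taken from 70 to 1610 s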); details: recombinant KvBeta, 4-cyanobenzaldehyde reduction, at 10 µM, stronger effect = higher value
Sequence of Voltage-gated potassium channel subunit beta-2 (Rattus norvegicus) (P62483 whole entry, looked up): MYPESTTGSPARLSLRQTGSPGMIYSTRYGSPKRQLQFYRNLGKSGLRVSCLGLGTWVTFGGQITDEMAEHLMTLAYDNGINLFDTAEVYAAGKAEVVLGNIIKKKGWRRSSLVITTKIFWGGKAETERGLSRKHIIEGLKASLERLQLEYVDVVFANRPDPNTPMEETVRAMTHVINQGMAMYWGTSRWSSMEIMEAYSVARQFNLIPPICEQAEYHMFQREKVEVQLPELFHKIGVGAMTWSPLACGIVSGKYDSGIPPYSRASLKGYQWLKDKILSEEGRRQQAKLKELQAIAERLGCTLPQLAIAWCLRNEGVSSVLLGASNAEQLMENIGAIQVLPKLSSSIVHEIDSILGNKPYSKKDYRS

[5] = biological target: Voltage-gated potassium channel subunit beta-2 (Rattus norvegicus) (UniProt P62483); assay: enhancers of rat Kvbeta2 NADPH turnover – biochemical, NADPH fluorescence, primary screen (AID 623); details: Recombinant KvBeta, NADPH fluorescence decrease slope, 10 min; at 10 µM; stronger effect = lower value;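 further: fluorescence intensity change per second fitted from 20 to 320 s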
[6] = biological target: Alpha-2C adrenergic receptor (Homo sapiens) (UniProt P18825); assay: compounds altering alpha2C-coupled GIRK flux – cell-based, HEK293 alpha2C/GIRK1/2, thallium flux, primary screen (AID 624;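 active means fluorescence slope after compound addition differing from the mean of all screened samples at 99.7% confidence, in either direction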;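 further: slope of fluorescence ratio to pre-addition baseline per second over 15 to 24 s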); details: thallium flux BTC fluorescence, at 10 µM, actives lie on both sides
Sequence of Alpha-2C adrenergic receptor (Homo sapiens) (P18825 whole entry, looked up): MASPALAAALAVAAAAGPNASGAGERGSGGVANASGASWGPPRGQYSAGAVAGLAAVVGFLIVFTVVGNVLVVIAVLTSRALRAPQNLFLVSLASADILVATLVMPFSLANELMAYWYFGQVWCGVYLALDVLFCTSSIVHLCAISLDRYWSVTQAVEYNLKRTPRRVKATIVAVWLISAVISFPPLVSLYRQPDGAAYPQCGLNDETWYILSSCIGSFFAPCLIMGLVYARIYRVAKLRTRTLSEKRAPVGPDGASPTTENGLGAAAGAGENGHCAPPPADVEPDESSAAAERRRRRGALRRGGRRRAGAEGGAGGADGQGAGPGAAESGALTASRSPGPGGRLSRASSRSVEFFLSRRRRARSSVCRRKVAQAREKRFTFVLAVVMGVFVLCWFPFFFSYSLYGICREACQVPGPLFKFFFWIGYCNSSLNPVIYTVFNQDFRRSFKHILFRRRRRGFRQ

[7] = blockers of RIG-like receptor reporter activation – cell-based, Sendai virus stimulus, luciferase, 10K MLSCN set, TLR/RLR signaling modifier project, primary screen (AID 602276;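 active means inhibition at or above 50% at 10 µM; inactive means inhibition below 50%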;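 further: firefly luciferase from ISG56 promoter only with Renilla not read in this screen; 0% = Sendai virus plus DMSO and 100% = medium plus DMSO without virus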); details: HEK293 RL24 IRF3 luciferase reporter, at 10 µM, stronger effect = higher value
[8] = TLR3 IRF3 reporter activation blockers – cell-based, poly I:C stimulus, luciferase, 10K MLSCN set, primary screen (AID 602277;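 active means inhibition of the reporter signal at or above 50%; inactive means inhibition below 50%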); details: HEK293-TLR3 RL24 IRF3 luciferase reporter, at 10 µM, stronger effect = higher value

SMILES	cell count [1]	inhibition [1]	inhibition of aggregation [2]	nuclei count [2] [%]	inhibition [3]	nuclei count [3] [%]	fluorescence slope [4]	NADPH fluorescence slope [5]	slope [6]	inhibition [7]	inhibition [8]
CCCC(c1nnnn1Cc1ccc(OC)cc1)N1CCN(c2ccccc2OC)CC1 (stereo not drawn)	257	12.3% (inactive)	-3.4% (inactive)	101	-14.7% (inactive)	82.7	-0.433 (inactive)	-0.000141 (inactive)	0.00492 (inactive)	10.6% (inactive)	23.6% (inactive)
CCOCCCn1c(=S)[nH]c2cc3c(cc2c1=O)OCO3	453	3% (inactive)	-8.1% (inactive)	92	-12.7% (inactive)	103	-0.489 (inactive)	-5.9e-05 (inactive)	0.00895 (inactive)	-16.3% (inactive)	-2.74% (inactive)
CCn1ncc(Cl)c1C(=O)Nc1ccncc1	587	-6.1% (inactive)	-21.9% (inactive)	56.2	-41% (inactive)	101	-0.577 (inactive)	-5.6e-05 (inactive)	0.00342 (inactive)	3.99% (inactive)	-1.03% (inactive)
COc1ccc2[nH]c(=O)c(CN(CC3CCCO3)C(=O)Nc3ccc(F)cc3)cc2c1 (stereo not drawn)	621	3% (inactive)	12.1% (inactive)	95.3	-38.1% (inactive)	114	-0.512 (inactive)	7.8e-06 (inactive)	0.00737 (inactive)	-18.3% (inactive)	-13.3% (inactive)
CCOc1ccc2[nH]c(=O)c(CN(Cc3nnnn3CCc3ccccc3)CC3CCCO3)cc2c1 (stereo not drawn)	742	-1.7% (inactive)	-4.9% (inactive)	113	17.7% (inactive)	107	-0.476 (inactive)	-0.000196 (inactive)	0.00465 (inactive)	3.9% (inactive)	16.9% (inactive)
O=C(NCc1ccc(F)cc1)c1cc2ccccn2n1	589	4.4% (inactive)	6% (inactive)	97	-1% (inactive)	107	-0.601 (inactive)	-3.6e-05 (inactive)	0.00683 (inactive)	1.23% (inactive)	-17.7% (inactive)
COc1ccccc1NC(=O)Cc1noc(CSc2cc(C)c3ccccc3n2)n1	572	-12.8% (inactive)	25.7% (inactive)	81.6	-160% (inactive)	95.9	-0.337 (inactive)	-5.3e-05 (inactive)	0.00168 (inactive)	6.32% (inactive)	-8.68% (inactive)
CCOC(=O)C1CCN(C(c2cc3cc(C)cc(C)c3[nH]c2=O)c2nnnn2C2CCCCC2)CC1 (stereo not drawn)	444	-8.2% (inactive)	-7.5% (inactive)	77.4	-75.4% (inactive)	159	-0.625 (inactive)	-3.6e-06 (inactive)	0.00591 (inactive)	13.6% (inactive)	38.3% (inactive)
O=C(Nc1nnc(N2CCCCCC2)s1)c1cc(-c2ccc(Br)cc2)on1	890	1.2% (inactive)	5.2% (inactive)	85.6	-76.6% (inactive)	120	-0.612 (inactive)	-2.8e-06 (inactive)	0.00651 (inactive)	5.43% (inactive)	23.2% (inactive)
CCCOc1ccccc1C1CC(=O)Nc2cc3c(cc21)OCCO3 (stereo not drawn)	647	4.9% (inactive)	6.6% (inactive)	39.3	29.7% (inactive)	97.2	-0.628 (inactive)	-2e-05 (inactive)	0.00236 (inactive)	-3.13% (inactive)	78% (active)
COc1ccc(-c2noc(CSc3nc(N)c(-c4ccccc4)c(=O)[nH]3)n2)cc1OC	338	5.8% (inactive)	-0.8% (inactive)	97.1	-12.1% (inactive)	122	-0.441 (inactive)	2.8e-05 (inactive)	0.00653 (inactive)	12% (inactive)	15.6% (inactive)
O=C(CCSc1nccn1Cc1ccccc1)N1CCOCC1	447	-6.8% (inactive)	-9.1% (inactive)	93.1	-7.8% (inactive)	80.8	-0.524 (inactive)	-5.2e-05 (inactive)	0.00524 (inactive)	1.9% (inactive)	-9.28% (inactive)
COc1ccc(-c2nnc(-c3ccc(N)cc3)o2)cc1	332	5.5% (inactive)	9.6% (inactive)	111	-145% (inactive)	124	-0.0553 (active)	-2.2e-05 (inactive)	0.00409 (inactive)	-34.1% (inactive)	-82.2% (inactive)
COCCn1c(COc2ccc(Cl)cc2)nnc1SCC(N)=O	424	3.4% (inactive)	7.6% (inactive)	93.8	-31.9% (inactive)	119	-0.586 (inactive)	-6e-05 (inactive)	0.00579 (inactive)	18.2% (inactive)	25.2% (inactive)
CCOC(=O)c1sc(Nc2nc3c(OC)cccc3s2)nc1C	435	2.2% (inactive)	-20.1% (inactive)	106	-20.5% (inactive)	101	-0.351 (inactive)	2.5e-05 (inactive)	0.00775 (inactive)	-1.57% (inactive)	-60.9% (inactive)
Cn1c(=O)[nH]c(=O)c2c1ncn2CCN1CCOCC1	696	-12.1% (inactive)	-10.8% (inactive)	107	-6.5% (inactive)	102	-0.512 (inactive)	1.1e-05 (inactive)	0.00632 (inactive)	8.85% (inactive)	16.4% (inactive)
COc1ccc(C2C(C#N)=C(N)Oc3cc4c(cc32)OCO4)cc1 (stereo not drawn)	496	3.5% (inactive)	4.7% (inactive)	105	-103% (inactive)	110	-0.401 (inactive)	-5.6e-05 (inactive)	0.00586 (inactive)	-6.84% (inactive)	59.4% (active)
CC(=O)NCc1nc2ccccc2n1C(C)C	518	13% (inactive)	15.8% (inactive)	110	6.4% (inactive)	119	-0.575 (inactive)	-3.7e-05 (inactive)	0.00817 (inactive)	7.73% (inactive)	21.5% (inactive)
NS(=O)(=O)c1ccc(CCNC(=O)c2cccnc2)cc1	580	-8.3% (inactive)	-11.5% (inactive)	105	-75.4% (inactive)	107	-0.276 (inactive)	-6.8e-05 (inactive)	0.00459 (inactive)	10.9% (inactive)	99.1% (active)
CC12COC3(C(=O)Nc4ccc(Cl)cn4)CC1CCC32C (stereo not drawn)	773	-8% (inactive)	16.9% (inactive)	85.1	-32.6% (inactive)	102	-0.395 (inactive)	-5.6e-05 (inactive)	0.00598 (inactive)	-1.35% (inactive)	10.2% (inactive)
CCOc1cc(NC(=O)c2ccco2)c(OCC)cc1NC(=O)Cc1cccc(OC)c1	592	-14.5% (inactive)	-4.3% (inactive)	107	22.4% (inactive)	102	-0.397 (inactive)	-5.1e-05 (inactive)	0.00431 (inactive)	-6.51% (inactive)	-45.9% (inactive)
CCOC(=O)c1csc(NC(=O)C2CCCCC2)n1	706	-18.4% (inactive)	-10% (inactive)	90.2	-4.9% (inactive)	94.6	-0.419 (inactive)	-0.000101 (inactive)	0.00464 (inactive)	-47.3% (inactive)	-124% (inactive)
CN(C)CC(C(=O)c1ccccc1)c1ccccc1 (stereo not drawn)	460	2.4% (inactive)	-28% (inactive)	13.4	20.2% (inactive)	113	-0.251 (inactive)	-1.2e-05 (inactive)	0.0054 (inactive)	11% (inactive)	82.3% (active)
CC(=O)Nc1c2c(nn1-c1ccc(C)cc1C)CSC2	570	0.9% (inactive)	9.6% (inactive)	95.7	33.7% (inactive)	103	-0.562 (inactive)	-5.2e-05 (inactive)	0.00674 (inactive)	-12.5% (inactive)	-10.7% (inactive)
COc1ccc(-n2c(Cc3cccn3C)nnc2SCC(=O)NCC2CCCO2)cc1 (stereo not drawn)	846	1.8% (inactive)	21.3% (inactive)	103	-182% (inactive)	130	-0.56 (inactive)	-3.5e-05 (inactive)	0.00701 (inactive)	8.65% (inactive)	32% (inactive)
CC1CCCCC1NC(=O)c1ccc(N2CCCC2=O)cc1 (stereo not drawn)	536	-21.7% (inactive)	-20.5% (inactive)	142	-20.8% (inactive)	103	-0.51 (inactive)	3.4e-05 (inactive)	0.00599 (inactive)	5.47% (inactive)	-5.67% (inactive)
CCOC(=O)N1CCC(N(C(=O)Nc2cccc(OC)c2)C(C)CC)CC1 (stereo not drawn)	534	-4.4% (inactive)	-16.1% (inactive)	44	-60.6% (inactive)	98.9	-0.513 (inactive)	-3.9e-05 (inactive)	0.00561 (inactive)	12.2% (inactive)	11.5% (inactive)
Cc1ccc(CCNC(=O)C2CCCN(S(=O)(=O)c3cnc[nH]3)C2)cc1 (stereo not drawn)	603	-0.2% (inactive)	-6.4% (inactive)	99.1	-89.2% (inactive)	135	-0.577 (inactive)	-1.4e-06 (inactive)	0.00614 (inactive)	1.87% (inactive)	18% (inactive)
